Measurements published in PubChem BioAssay (Tox21).
Results filed as inconclusive are left out. Activity calls are given as the source filed them. Unless noted, calls come from the whole dose curve; as a rule, active = well fitted curve in the direction sought with a large enough effect in the repeat runs; inconclusive = weak or mixed curves; inactive = no such curve, though single readings can be large; an effect the other way counts as inactive or inconclusive.

Experiments:
[1] = qHTS RealTime-Glo MT Cell Viability Assay in HEK293 cells - 24 hour (AID 1224886); note: top concentration of the series differs between compounds; nearly all actives have a fitted effect of over 50% in size
In short: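 Reads taken at 0, 8, 16, 24, 32 and 40 h from the same wells. HEK293 cells (600/well) carried RealTime-Glo reagents from seeding, with compound added after a 5 h settle at 37 C.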

[2] = qHTS RealTime-Glo MT Cell Viability Assay in HEK293 cells - 8 hour (AID 1224887); note: top concentration of the series differs between compounds; nearly all actives have a fitted effect of over 50% in size
In short: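 Kinetic, non-lysing viability readout. Seed HEK293 (600/well) with reagent, incubate 5 h at 37 C/5% CO2, pin 23 nL compound in DMSO, incubate at 37 C, read luminescence at 0, 8, 16, 24, 32, 40 h.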

[3] = A CellTox Green Cytotoxicity Assay to monitor cytotoxicity in HEK293 cells - 16 hour (AID 1224888); note: nearly all actives have a fitted effect of over 35% in size
In short: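 Real-time, in one plate: 600 HEK293 cells/well with dead-cell DNA dye, pinned compound after 5 h, 37 C incubation over 40 h; viable cells give no appreciable fluorescence.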

[4] = qHTS RealTime-Glo MT Cell Viability Assay in HepG2 cells - 0 hour (AID 1224889); note: nearly all actives have a fitted effect of over 50% in size
In short: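 HepG2 suspension premixed with RealTime-Glo reagents is plated at 600 cells per well and left 5 h at 37 C/5% CO2. Compounds in DMSO then go in, and bioluminescence reflecting viable cell number is recorded over 40 h.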

[5] = A CellTox Green Cytotoxicity Assay to monitor cytotoxicity in HepG2 cells - 8 hour (AID 1224890); note: nearly all actives have a fitted effect of over 45% in size
In short: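 Cytotoxicity was tracked as dead-cell DNA fluorescence in HepG2 cells treated with test compounds at 37 C; each time-point value comes from one kinetic series spanning 0, 8, 16, 24, 32 and 40 h.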

[6] = qHTS assay to identify small molecule antagonists of the estrogen receptor alpha (ER-alpha) signaling pathway using the BG1 cell line in the presence of 0.1 nM 17-beta-estradiol - cell viability counter screen (AID 1259241); note: nearly all actives have a fitted effect of over 40% in size
In short: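 VM7Luc4E2 cells (endogenous full-length ER-alpha, 4xERE-luciferase), cultured 5 days in charcoal-stripped serum, exposed to compounds with 0.1 nM 17beta-estradiol (final) for 22 hr at 37C. Viability read in same wells as live-cell protease fluorescence after 30 min.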

[7] = qHTS assay to identify small molecule antagonists of the androgen receptor (AR) signaling pathway using the MDA cell line in the presence of 0.5 nM R1881 - cell viability counter screen (AID 1259242); note: nearly all actives have a fitted effect of over 45% in size
In short: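 Cells seeded at 3,000/well and allowed 5 hr at 37C, 0% CO2 before compound transfer and R1881 (0.5 nM final) addition; 16 hr later, live-cell protease fluorescence indicated cytotoxicity.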

[8] = target: Estrogen receptor (Homo sapiens) (UniProt P03372); assay: qHTS assay to identify small molecule antagonists of the estrogen receptor alpha (ER-alpha) signaling pathway using the BG1 cell line in the presence of 0.1 nM 17-beta-estradiol (AID 1259244); note: nearly all actives have a fitted effect of over 50% in size
In short: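 Luciferase signal from VM7Luc4E2 ERE-reporter cells, co-dosed with test compound and 0.1 nM final 17beta-estradiol for 22 h, read with ONE-Glo.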

[9] = qHTS assay to identify small molecule phospholipidosis (PLD) inducers (AID 1259344; active = well fitted curve in the direction sought with a large enough effect; an effect the other way counts as inactive or inconclusive)
In short: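 Cells (HepG2, 900 per well) attach for 4 h, receive LipidTOX Red and compound together, incubate 24 h at 37 C, are fixed 30 min with paraformaldehyde/Hoechst, then imaged at one site per well.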

[10] = qHTS assay to identify small molecule HDAC inhibitors (AID 1259364);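 note: wild-type HCT-116 cells with endogenous class I/II HDAC activity; top concentration of the series differs between compounds; nearly all actives have a fitted effect of over 45% in size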
In short: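 HCT-116 wt cells, 1,500/well, overnight attach. Compounds (DMSO) 2 h, 37 °C. HDAC-Glo I/II, 30 min RT. Luminescence.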

Measured: Potency

Sequence of Estrogen receptor (Homo sapiens) (P03372 whole entry, looked up): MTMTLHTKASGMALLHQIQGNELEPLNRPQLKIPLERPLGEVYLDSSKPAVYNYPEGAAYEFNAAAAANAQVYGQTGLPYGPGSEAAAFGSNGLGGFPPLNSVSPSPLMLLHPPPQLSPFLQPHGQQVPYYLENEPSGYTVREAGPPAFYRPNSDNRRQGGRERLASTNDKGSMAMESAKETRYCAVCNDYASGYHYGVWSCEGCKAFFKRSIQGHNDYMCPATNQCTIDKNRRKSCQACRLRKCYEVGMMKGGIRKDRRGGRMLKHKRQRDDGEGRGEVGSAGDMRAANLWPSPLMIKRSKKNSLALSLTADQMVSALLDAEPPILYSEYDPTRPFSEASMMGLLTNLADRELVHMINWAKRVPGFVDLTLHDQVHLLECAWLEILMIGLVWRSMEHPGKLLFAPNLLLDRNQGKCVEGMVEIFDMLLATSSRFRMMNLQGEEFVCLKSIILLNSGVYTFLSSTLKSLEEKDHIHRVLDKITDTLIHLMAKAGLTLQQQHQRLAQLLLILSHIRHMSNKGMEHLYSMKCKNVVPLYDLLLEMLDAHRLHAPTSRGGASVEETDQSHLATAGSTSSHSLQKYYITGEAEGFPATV

O=C1CC[C@H](C(=O)N2CCCCC2)N1
inactive: all assays above

C=CCOc1c(Br)cc(Br)cc1Br
not listed: [9]
inactive: all other assays above

CCC(=O)c1ccc(O)cc1
inactive: all assays above

O=[Si]=O
not listed: [9]
inactive: all other assays above

COc1cc2c(Nc3ccc(Br)cc3F)ncnc2cc1OCC1CCN(C)CC1
inactive: all assays above

CCCCCCCC/C=C\CCCCCCCC(=O)OC[C@@H](O)[C@H]1OC[C@H](O)[C@H]1O
inactive: all assays above

CCNC(=O)NCCCOc1cccc(CN2CCCCC2)c1
inactive: all assays above

CCCOC(=O)CCCCC(=O)OCCC
not listed: [9]
inactive: all other assays above

O=C(O)/C=C/c1ccccc1
inactive: all assays above

Cc1nc([N+](=O)[O-])cn1-c1ccc([N+](=O)[O-])cc1
inactive: all assays above

CCCCCCCCOC(C)=O
not listed: [9]
inactive: all other assays above

CN=C(NC#N)NCCSCc1csc(N=C(N)N)n1
inactive: all assays above

OC(CCN1CCCCC1)(c1ccccc1)c1ccccc1
inactive: all assays above

COC(=O)CCC(=O)O
not listed: [9]
inactive: all other assays above

CO[Si](CCCS)(OC)OC
not listed: [9]
inactive: all other assays above

O=C1OC(=O)c2ccccc21
not listed: [9]
inactive: all other assays above

CCN(CCO)c1cccc(C)c1
not listed: [9]
inactive: all other assays above

CCCCCCCCCCCCOC(C)=O
not listed: [9]
inactive: all other assays above

Nc1ccc(C(=O)OCC(O)CO)cc1 (centres undefined)
not listed: [9]
inactive: all other assays above

Cc1nc(C)nc(N2C[C@@H](C)N(c3ccnc([C@@H](C)O)n3)[C@@H](C)C2)n1
not listed: [9]
inactive: all other assays above

CC(=O)N1CCN(c2ccc(O)cc2)CC1
not listed: [9]
inactive: all other assays above

CCCCCCCCCCCCC1CO1 (centres undefined)
not listed: [9]
inactive: all other assays above

O=CN1CCOCC1
not listed: [9]
inactive: all other assays above

OCCCCCCCl
not listed: [9]
inactive: all other assays above

Nc1nc(=O)n([C@@H]2O[C@H](CO)[C@@H](O)[C@@H]2F)cc1I
not listed: [9]
inactive: all other assays above
